# Measured values reported in the supplement of paper PMC3842684.
# What was measured:
# [1] = system: P. falciparum NF54-pfs16-GFP early (I-III) stage gametocytes; experiment: relative % inhibition of viable gametocyte number; higher = more gametocytocidal; conditions: stage: early (I-III) gametocyte, incubation 72 h
# Procedure, shortened: (§1)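 Relative inhibition was normalised to in-plate vehicle and positive-control wells, with viable gametocytes defined on confocal images as elongated GFP objects whose MitoTracker Red signal exceeded a cut-off. NF54 pfs16-GFP gametocytes, magnet-isolated at early (I/IIa, day 2) or late (day 8) stage, were plated at 10% parasitaemia, 0.1% haematocrit with compound at 5 or 0.5 µM. Plates were incubated 72 h at 37°C, 5% CO2, 5% O2, then stained overnight.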
# [2] = system: P. falciparum NF54-pfs16-GFP late (IV-V) stage gametocytes; experiment: as above; conditions: stage: late (IV-V) gametocyte, incubation 72 h
# Procedure, shortened: as §1
structure (smiles),measurement,setting,value
Cc1sc(NC(=O)c2ccco2)c(C(c2cccnc2)N2CCC(Cc3ccccc3)CC2)c1C (stereo unspecified),relative % inhibition,[1]; 0.5 µM,-12.2%
same,relative % inhibition,[1]; 5 µM,85.7%
same,relative % inhibition,[2]; 0.5 µM,14.3%
same,relative % inhibition,[2]; 5 µM,106%
Cc1ccc(-c2cc3nc4c(c(O)n3n2)CCCC4)cc1,relative % inhibition,[1]; 0.5 µM,5.35%
same,relative % inhibition,[1]; 5 µM,-1.24%
same,relative % inhibition,[2]; 0.5 µM,4.75%
same,relative % inhibition,[2]; 5 µM,9.04%
CN1C=C(c2ccc3ccccc3n2)C(c2c[nH]c3ccccc23)c2ccccc21 (stereo unspecified),relative % inhibition,[1]; 0.5 µM,16.1%
same,relative % inhibition,[1]; 5 µM,49.6%
same,relative % inhibition,[2]; 0.5 µM,19.8%
same,relative % inhibition,[2]; 5 µM,34.8%
CN(C)CCNc1cc(-c2ccccc2)nc2ccccc12,relative % inhibition,[1]; 0.5 µM,-7.32%
same,relative % inhibition,[1]; 5 µM,-20.1%
same,relative % inhibition,[2]; 0.5 µM,-18.3%
same,relative % inhibition,[2]; 5 µM,6.35%
